The results in this text go back to the supplement of paper PMC12819154, “High-throughput peptide-centric local stability assay extends protein–ligand identification to membrane proteins, tissues and bacteria” (Nature Structural & Molecular Biology, 2025).

UniProt P48962, sequence (P48962 whole entry): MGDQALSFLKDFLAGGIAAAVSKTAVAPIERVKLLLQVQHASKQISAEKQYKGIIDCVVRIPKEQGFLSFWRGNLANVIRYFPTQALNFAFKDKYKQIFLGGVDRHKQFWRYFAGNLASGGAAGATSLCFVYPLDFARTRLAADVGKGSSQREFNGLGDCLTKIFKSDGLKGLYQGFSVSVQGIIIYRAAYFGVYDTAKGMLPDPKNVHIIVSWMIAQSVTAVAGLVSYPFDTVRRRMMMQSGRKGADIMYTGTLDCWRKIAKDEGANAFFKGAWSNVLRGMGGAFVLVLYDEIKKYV
UniProt A2ATU0, sequence (A2ATU0 whole entry): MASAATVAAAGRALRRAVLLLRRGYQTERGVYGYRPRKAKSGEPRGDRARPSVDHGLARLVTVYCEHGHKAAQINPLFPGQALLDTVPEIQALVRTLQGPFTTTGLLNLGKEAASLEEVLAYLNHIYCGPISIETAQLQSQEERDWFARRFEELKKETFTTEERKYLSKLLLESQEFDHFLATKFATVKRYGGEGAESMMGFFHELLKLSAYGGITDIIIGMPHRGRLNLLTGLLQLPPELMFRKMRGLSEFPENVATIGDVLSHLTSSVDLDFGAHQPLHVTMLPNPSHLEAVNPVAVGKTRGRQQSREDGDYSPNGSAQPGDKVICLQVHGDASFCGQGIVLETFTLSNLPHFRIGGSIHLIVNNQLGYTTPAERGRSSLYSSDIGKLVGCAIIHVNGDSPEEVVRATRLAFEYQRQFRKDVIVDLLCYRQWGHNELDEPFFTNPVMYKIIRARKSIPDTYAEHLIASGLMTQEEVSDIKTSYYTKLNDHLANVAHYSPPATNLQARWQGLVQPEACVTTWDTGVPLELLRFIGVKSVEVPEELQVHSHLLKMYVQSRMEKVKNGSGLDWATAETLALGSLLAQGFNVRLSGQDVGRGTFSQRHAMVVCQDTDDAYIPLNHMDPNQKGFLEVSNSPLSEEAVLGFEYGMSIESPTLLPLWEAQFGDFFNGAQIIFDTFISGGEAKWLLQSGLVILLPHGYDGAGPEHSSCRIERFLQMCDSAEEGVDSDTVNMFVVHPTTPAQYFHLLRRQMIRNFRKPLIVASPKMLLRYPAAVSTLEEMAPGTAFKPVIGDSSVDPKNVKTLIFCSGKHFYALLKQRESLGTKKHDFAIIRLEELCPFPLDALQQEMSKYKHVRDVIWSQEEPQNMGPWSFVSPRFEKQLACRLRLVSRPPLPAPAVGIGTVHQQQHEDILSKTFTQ
UniProt Q9DBG5, sequence (Q9DBG5 whole entry): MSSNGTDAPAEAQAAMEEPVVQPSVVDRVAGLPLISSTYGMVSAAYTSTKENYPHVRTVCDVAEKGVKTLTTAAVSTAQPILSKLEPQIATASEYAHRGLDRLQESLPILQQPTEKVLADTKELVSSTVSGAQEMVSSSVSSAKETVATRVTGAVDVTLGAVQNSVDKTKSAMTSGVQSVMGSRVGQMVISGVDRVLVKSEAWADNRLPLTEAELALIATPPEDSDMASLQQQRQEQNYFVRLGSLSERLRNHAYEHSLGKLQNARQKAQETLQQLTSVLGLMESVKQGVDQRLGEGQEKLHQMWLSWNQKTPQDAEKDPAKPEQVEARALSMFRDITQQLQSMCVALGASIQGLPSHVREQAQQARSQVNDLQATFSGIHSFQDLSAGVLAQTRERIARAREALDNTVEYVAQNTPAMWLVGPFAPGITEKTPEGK
UniProt Q5U5V2, sequence (Q5U5V2 whole entry): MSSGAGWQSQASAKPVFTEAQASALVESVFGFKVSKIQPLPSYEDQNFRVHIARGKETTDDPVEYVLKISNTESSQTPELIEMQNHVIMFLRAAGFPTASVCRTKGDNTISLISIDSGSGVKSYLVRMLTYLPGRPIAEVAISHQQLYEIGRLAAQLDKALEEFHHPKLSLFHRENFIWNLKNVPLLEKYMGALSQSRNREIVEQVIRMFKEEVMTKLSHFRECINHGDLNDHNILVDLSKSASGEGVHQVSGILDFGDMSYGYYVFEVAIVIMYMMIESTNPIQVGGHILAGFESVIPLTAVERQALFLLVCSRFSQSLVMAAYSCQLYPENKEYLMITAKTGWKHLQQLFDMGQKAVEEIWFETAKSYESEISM
UniProt Q5M8N4, sequence (Q5M8N4 whole entry): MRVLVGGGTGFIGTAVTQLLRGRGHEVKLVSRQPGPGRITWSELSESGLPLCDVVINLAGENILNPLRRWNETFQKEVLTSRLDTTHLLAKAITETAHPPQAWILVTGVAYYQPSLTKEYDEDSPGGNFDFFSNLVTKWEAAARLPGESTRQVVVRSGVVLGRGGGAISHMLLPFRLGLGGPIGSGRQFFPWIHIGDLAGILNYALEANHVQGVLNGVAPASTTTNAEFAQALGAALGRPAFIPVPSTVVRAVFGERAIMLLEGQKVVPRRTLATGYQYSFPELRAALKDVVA
UniProt Q3TWW8, sequence (Q3TWW8 whole entry): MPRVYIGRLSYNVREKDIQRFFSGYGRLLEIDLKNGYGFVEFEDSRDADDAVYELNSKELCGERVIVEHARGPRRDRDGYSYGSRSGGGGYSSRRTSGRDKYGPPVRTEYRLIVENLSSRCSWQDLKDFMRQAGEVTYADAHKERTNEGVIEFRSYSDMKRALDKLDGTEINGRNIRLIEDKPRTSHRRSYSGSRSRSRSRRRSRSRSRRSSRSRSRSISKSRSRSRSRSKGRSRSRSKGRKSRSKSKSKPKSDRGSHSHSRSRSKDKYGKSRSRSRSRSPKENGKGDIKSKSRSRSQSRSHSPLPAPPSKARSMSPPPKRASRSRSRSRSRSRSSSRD
UniProt Q9CQE1, sequence (Q9CQE1 whole entry): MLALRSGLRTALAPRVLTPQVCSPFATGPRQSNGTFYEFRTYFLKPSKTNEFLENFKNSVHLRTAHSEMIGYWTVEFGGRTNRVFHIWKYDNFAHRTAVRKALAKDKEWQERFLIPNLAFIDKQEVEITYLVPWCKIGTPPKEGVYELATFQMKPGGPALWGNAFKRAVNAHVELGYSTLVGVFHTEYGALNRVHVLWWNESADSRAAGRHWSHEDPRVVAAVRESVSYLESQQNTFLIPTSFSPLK

Compound in this assay: CN[C@@H]1C[C@H]2O[C@@](C)([C@@H]1OC)n1c3ccccc3c3c4c(c5c6ccccc6n2c5c31)C(=O)NC4 [staurosporine]
Description: log2 fold change of tryptic peptide abundance, ligand vs vehicle (limited proteolysis) (log2 ratio); higher = more trypsin-susceptible (destabilized). The note with it: ligand concentration: 20 uM; sample: mouse liver crude lysate; replicate design: treated separately.
In the case of “UniProt Q9DBG5 (peptide sequence: VGQMVISGVDR, peptide start residue: 185)”, the log2 fold change came out at 0.534.

On to “UniProt Q5M8N4 (peptide sequence: LGLGGPIGSGR, peptide start residue: 177)”, for which the log2 fold change is -0.493.

For the target “UniProt Q3TWW8 (peptide sequence: CSWQDLKDFMR, peptide start residue: 121)”, the log2 fold change turned out to be 1.07.

As for “UniProt A2ATU0 (peptide sequence: SSLYSSDIGK, peptide start residue: 380)”, the log2 fold change worked out at 0.605.

Regarding “UniProt Q5U5V2 (peptide sequence: ENFIWNLK, peptide start residue: 175)”, the log2 fold change is -0.924.

“UniProt P48962 (peptide sequence: MMMQSGRK, peptide start residue: 238)”: the log2 fold change is 0.293.

Turning to “UniProt Q9CQE1 (peptide sequence: HWSHEDPR, peptide start residue: 211)”, the log2 fold change is -0.522.
